The test deals with ALOX12B. Briefly: pooled miR-30 sensor sort-seq; sequence = guide strand. To be noted: shRNA.
TCACATACTTCTCCAGTGCATT came in with a sensor-assay potency score (higher = more potent) of -1.5.

TAGCCATTCCACTCAGGCCGGT: the sensor-assay potency score (higher = more potent) is -1.01.

Sequence TCGCCAGTGGTAGAAGTCCTGC came in with a sensor-assay potency score (higher = more potent) of -1.5. As to TTGGCTAGCAGCCAGTCCCACT, the sensor-assay potency score (higher = more potent) is -1.48.

Take ATAATAGGTGATGATCTCCGTC: the sensor-assay potency score (higher = more potent) is -0.228. In the case of TATAGTGACATATCGGATCAGC, the sensor-assay potency score (higher = more potent) was -0.0361. Turning to TCTGCTGTTGTCTTTCCTGTGG, the sensor-assay potency score (higher = more potent) is -0.381. The same measure for TTGATCTGGACGGTGTATCGGG: -0.0019. TTGCCAGGGAAAATTTTCCTAA registered a sensor-assay potency score (higher = more potent) of -0.741. TAATAGGTGATGATCTCCGTCA came in with a sensor-assay potency score (higher = more potent) of -0.427. The sequence TTGCAGTCCAACAGGCCGCGGA gave a sensor-assay potency score (higher = more potent) of -0.697.

As for TCTGATCTCCTCTTTTCTGTGC, the sensor-assay potency score (higher = more potent) came to 0.286.

In turn, TGTAGAACTCCGCATAGCGTAC returned a sensor-assay potency score (higher = more potent) of -1.11. For AACTTGTCTGGGATCCGCGTGC the value was 0.172; for TGATCTGGACGGTGTATCGGGT, -0.615; for TAGAAGTCCTGCTTGGCTCTGA, 0.53.

Source of the values: the OligoGym collection.
Further: reference of the scale not given here.
